Most compounds without a hit are left out; they make up all but 19% or so of the library.
TDP1 cell CPT – qHTS for Inhibitors of human tyrosyl-DNA phosphodiesterase 1 (TDP1): qHTS in cells in presence of CPT. chicken DT40 Tdp1-/-;hTDP1 cells + 20 nM CPT, ATP luminescence, 48 h. Potency, µM (top dose mostly 46.2 µM), for inactives: at the highest dose activity change, negative = growth inhibition, hits mostly inhibitors. 420,000 tested, 12% active; note: potency is the fitted concentration of half-maximal effect; nearly all actives have a fitted effect of over 55% in size
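Chicken DT40 Tdp1-/- cells complemented with human TDP1, 400 cells/well, exposed to compounds plus 20 nM camptothecin for at least 48 h at 37 C; viability read as ATP content by CellTiter-Glo luminescence.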
HT1080NT lethal – qHTS for induction of synthetic lethality in tumor cells producing 2HG: qHTS for the HT-1080-NT fibrosarcoma cell line | HT-1080-NT fibrosarcoma viability, CellTiter-Glo ATP luminescence, 48 h | Potency, µM (doses to about 46.1 µM), inactives show at the top dose activity, negative = less viability, most hits filed as cytotoxic | 360,000 tested, 1.6% active | AID 686970, 2013;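 note: NT is the 2HG producing partner of a matched IDH1 knockdown line; potency is the fitted concentration of half-maximal effect; 0% = DMSO-treated cells and -100% = media-only wells without cells; nearly all actives have a fitted effect of over 55% in size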
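A 48-hour cytotoxicity screen used HT-1080-NT cells plated 2 hours before compound delivery. ATP-based CellTiter-Glo luminescence measured viability, normalized to DMSO and no-cell controls.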
ELG1 repair inh – qHTS screen for small molecules that inhibit ELG1-dependent DNA repair in human embryonic kidney (HEK293T) cells expressing luciferase-tagged ELG1. HEK293T ELG1-luciferase reporter, luminescence, 16 h; DNA damage induced by 5-fluorouridine. Potency, µM (highest dose often 46.1 µM), for inactives: at the top dose activity change, negative = inhibition, hits mostly inhibitors. 330,000 tested, 2.3% active. AID 504467, 2011; note: potency is the fitted concentration of half-maximal effect; nearly all actives have a fitted effect of over 55% in size
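Cells (2,000 per well) received 5-fluorouridine plus test compound or DMSO and were incubated 16 hr at 37 °C, 5% CO2. Luciferase activity was read by luminescence 30 min after ONE-Glo addition; signal suppression marked inhibition of damage-induced ELG1 function.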
HT1080 IDH1KD tx – qHTS for induction of synthetic lethality in tumor cells producing 2HG: qHTS for the HT-1080-IDH1KD cell line. Potency, µM (highest dose often 46.1 µM), without a hit: top-dose activity, negative = toxicity, usual class: cytotoxic. AID 686971, 2013. HT-1080 IDH1 knockdown viability, ATP luminescence, 48 h. 360,000 tested, 2% active;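 note: potency is the fitted concentration of half-maximal effect; 0% = DMSO wells and -100% = cell-free medium wells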
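Assay cells: HT-1080 with IDH1 knockdown, 750 per well, RPMI/5% FBS. Exposure: 48 h at 37 °C following 2 h pre-incubation. Read: CellTiter-Glo luminescence; fitted concentration-response, curve class assigned.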
IL1B secr inh – qHTS for Inhibitors of Inflammasome Signaling: IL-1-beta AlphaLISA Primary Screen; THP-1 LPS/ATP IL-1B secretion, AlphaLISA, 16 h; hits give low values; 360,000 tested, 4.7% active; activity change, % at 57.5 µM; in the data active = activity change below about -50%; inconclusive = mostly about -30% to -49%
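THP-1 cells pretreated 1 hr with compounds (up to 57.5 uM final), then stimulated with LPS (250 ng/mL final) plus ATP (1.25 mM final); secreted IL-1B measured by AlphaLISA after 16 hr, decreased signal indicating inhibition.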
DT40 TDP1 no CPT – qHTS for Inhibitors of human tyrosyl-DNA phosphodiesterase 1 (TDP1): qHTS in cells in absence of CPT | 420,000 tested, 15% active | DT40 Tdp1-/- hTDP1 cells, no CPT, ATP luminescence, 48 h | AID 686978, 2013 | Potency, µM (top dose mostly 46.2 µM), for the others: top-dose activity change, negative = growth inhibition, usual class: inhibitors; note: potency is the fitted concentration of half-maximal effect; nearly all actives have a fitted effect of over 55% in size
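Luminescent ATP content (CellTiter-Glo) served as the growth readout. Knockout chicken DT40 cells expressing human TDP1 were exposed to compounds without camptothecin for a minimum 48 hr at 37 °C.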
* = called active by the depositor; [ ] = dose if it differs, or a comment. Unless noted, calls come from the whole dose curve; as a rule, active = well fitted curve in the direction sought with a large enough effect; inconclusive = small, poorly fitted or top-dose-only effect, or another doubt; inactive = no such curve, though single readings can be large; an effect the other way counts as inactive or inconclusive. Unless noted, % is set by controls: 0 for no effect and ±100 for the full control effect.

`CCOC(=O)C1CCN(C(=O)c2sc3nc(C)nc(N4CCC(C)CC4)c3c2C)CC1` gave TDP1 cell CPT inconclusive, HT1080NT lethal 1.8%[9.24 µM], ELG1 repair inh 23.1µM*, HT1080 IDH1KD tx -15.7%, IL1B secr inh 20.3 and DT40 TDP1 no CPT inconclusive.
For CO/N=C\CC(=O)Nc1ccc(Cl)cc1Cl the results were TDP1 cell CPT 11.6µM*, HT1080NT lethal inconclusive, ELG1 repair inh 6.6%, HT1080 IDH1KD tx 8.2µM*, IL1B secr inh 1.2 and DT40 TDP1 no CPT 20.6µM*.
Screening Cc1ccc(N=N/C(=C\O)C(=O)c2ccncc2)cc1 returned TDP1 cell CPT inconclusive, HT1080NT lethal 25.9µM*, ELG1 repair inh inconclusive, HT1080 IDH1KD tx 16.4µM*, IL1B secr inh -6.8 and DT40 TDP1 no CPT inconclusive.
Screening CC(=O)N1c2ccc(S(=O)(=O)NCC3CCC(C(=O)Nc4ncccc4C)CC3)cc2CC1C (stereo unspecified) returned TDP1 cell CPT inconclusive, HT1080NT lethal 0.8%, ELG1 repair inh -2.0%, HT1080 IDH1KD tx 15.5%, IL1B secr inh 9.1 and DT40 TDP1 no CPT -2.8%.
CCOc1ccc(C(C(=O)NCC2CCCO2)N(C(=O)c2snc(C(N)=O)c2N)c2cccc(F)c2)cc1 (stereo unspecified) was read as TDP1 cell CPT -26.8%, HT1080NT lethal -3.0%, ELG1 repair inh inconclusive, HT1080 IDH1KD tx -18.7%, IL1B secr inh -25.6 and DT40 TDP1 no CPT inconclusive.
Screening CC(C)c1ccc(NC(=O)CN2C(=O)CSc3ccc(S(=O)(=O)N4CCCC4)cc32)cc1 returned TDP1 cell CPT 16.4µM* and DT40 TDP1 no CPT 16.4µM*.
Screening OC[C@H]1O[C@@H](n2cnc3c(NCc4ccccc4)ncnc32)[C@H](O)[C@@H]1O returned TDP1 cell CPT 2.66µM* and DT40 TDP1 no CPT 1.88µM*.
CSc1ccc(CCNC(=O)Cn2ncn3c(cc4ccccc43)c2=O)cc1 was read as TDP1 cell CPT -19.2% and DT40 TDP1 no CPT -12.1%.
COc1cccc(CNC(=O)CSc2nnc3c(n2)[nH]c2ccc(C)cc23)c1 was read as TDP1 cell CPT -18.5%, HT1080NT lethal 7.9%, ELG1 repair inh 12.3%, HT1080 IDH1KD tx 2.5%, IL1B secr inh 4.3 and DT40 TDP1 no CPT -3.6%.
COc1ccc(S(=O)(=O)N2CCCCC2C)cc1 (stereo unspecified) was read as TDP1 cell CPT -26.9%, HT1080NT lethal 4.4%, ELG1 repair inh 2.0%, HT1080 IDH1KD tx 2.1%, IL1B secr inh 10.2 and DT40 TDP1 no CPT -13.1%.
`CCCCSC(=S)NC1CCS(=O)(=O)C1` (stereo unspecified) gave TDP1 cell CPT 9.2µM*, HT1080NT lethal -28.8%, ELG1 repair inh inconclusive, HT1080 IDH1KD tx inconclusive, IL1B secr inh -98.2* and DT40 TDP1 no CPT 11.6µM*.
For NS(=O)(=O)c1ccc(NC(=S)NC(=O)C2CCCC2)cc1 the results were TDP1 cell CPT -6.4%, HT1080NT lethal 1.4%, ELG1 repair inh 0.1%, HT1080 IDH1KD tx 7.8%, IL1B secr inh 13.9 and DT40 TDP1 no CPT 12.0%.
CCCCN(C(=O)c1cc(S(=O)(=O)N2CCOCC2)ccc1Cl)c1c(N)n(CC(C)C)c(=O)[nH]c1=O was read as TDP1 cell CPT 18.0%, HT1080NT lethal 11.0%, ELG1 repair inh 13.0%, HT1080 IDH1KD tx 18.6%, IL1B secr inh 7.5 and DT40 TDP1 no CPT -3.0%.
COc1ccccc1-c1cc(C(F)(F)F)nc(S(=O)(=O)CCCC(=O)Nc2cc(Br)ccc2O)n1 was read as TDP1 cell CPT -16.1% and DT40 TDP1 no CPT -18.7%.
Cc1ccc(C)c(OCc2cc(C(=O)N3C[C@@H](C)O[C@@H](C)C3)no2)c1 was read as TDP1 cell CPT 16.4µM*, HT1080NT lethal -2.5%, ELG1 repair inh inconclusive, HT1080 IDH1KD tx 0.6%, IL1B secr inh -14.8 and DT40 TDP1 no CPT inconclusive.
Screening COc1ccc(Cl)cc1C(=O)OCC(=O)NCCNC(=O)COC(=O)c1cc(Cl)ccc1OC returned TDP1 cell CPT 2.8%, HT1080NT lethal 0.0%, ELG1 repair inh -8.9%, HT1080 IDH1KD tx 3.2%, IL1B secr inh 45.6 and DT40 TDP1 no CPT 4.8%.
O=C(COC(=O)CC1CC2CCC1C2)Nc1cccc(S(=O)(=O)NC2=NCCCCC2)c1 (stereo unspecified) was read as TDP1 cell CPT inconclusive, HT1080NT lethal 4.3%, ELG1 repair inh -6.1%, HT1080 IDH1KD tx -3.2%, IL1B secr inh -5.5 and DT40 TDP1 no CPT 29.1µM*.
COc1cccc(NC(=O)c2cccc(Cl)c2)c1 was read as TDP1 cell CPT 0.6%, HT1080NT lethal 3.8%, ELG1 repair inh inconclusive, HT1080 IDH1KD tx 1.6%, IL1B secr inh -21.8 and DT40 TDP1 no CPT -27.3%.
`O=C(CNC(=O)c1cccc(Br)c1)N/N=C/c1cccs1` gave TDP1 cell CPT 1.5%, HT1080NT lethal 9.2%, ELG1 repair inh 1.3%, HT1080 IDH1KD tx 11.5%, IL1B secr inh 0.7 and DT40 TDP1 no CPT 13.6%.
`COC(=O)N1CCC[C@@]2(CCN(Cc3nccs3)C2)C1` gave TDP1 cell CPT 13.0% and DT40 TDP1 no CPT 1.6%.
`CCOC(=O)c1cnc2c(ccc3ccccc32)c1NCCCN(C)C` gave TDP1 cell CPT inconclusive, HT1080NT lethal inconclusive, ELG1 repair inh inconclusive, HT1080 IDH1KD tx 20.6µM* and DT40 TDP1 no CPT inconclusive.
Screening CSCc1c(C(=O)Nc2ccccc2N2CCOCC2)oc2ccccc12 returned TDP1 cell CPT 16.4µM*, HT1080NT lethal 20.9%, ELG1 repair inh -13.5%, HT1080 IDH1KD tx 3.8%, IL1B secr inh 28.8 and DT40 TDP1 no CPT 7.31µM*.
O=C(Nc1cccc(NC(=O)c2ccco2)c1)c1ccc([N+](=O)[O-])cc1 was read as TDP1 cell CPT -20.6%, HT1080NT lethal 3.9%, ELG1 repair inh 11.6µM*, HT1080 IDH1KD tx -29.1%, IL1B secr inh 13.4 and DT40 TDP1 no CPT -25.2%.
Cc1ccc(C(=O)O/N=C\c2ccc(N3CCCCC3)c([N+](=O)[O-])c2)cc1 was read as TDP1 cell CPT inconclusive, HT1080NT lethal -14.4%, ELG1 repair inh 8.3%, HT1080 IDH1KD tx 1.0%, IL1B secr inh -7.0 and DT40 TDP1 no CPT 13µM*.

Compound activity deposited in PubChem by National Center for Advancing Translational Sciences (NCATS).
